PP5 inh = blocks human protein phosphatase 5 activity. P53041. purified PP5c, OMFP substrate fluorescence. inhibition, % at 6.7 µM. 0.18% of 320,000 active;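 active = inhibition above the campaign's mean inhibition across all tested compounds plus 3 SD, cut at about 9.5% in these data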;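 also: 0% = DMSO only and 100% = 100 µM cantharidin control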
PME-1 inh = PME-1 (human) inhibition. 0.53% of 320,000 active. recombinant PME-1, FP-Rh probe fluorescence polarization. inhibition, % at 5.9 µM;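 active = inhibition above the campaign mean of all compounds plus 3 SD, cut at about 26% in these data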;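 also: competitive labeling of PME-1 active site by serine hydrolase directed probe; 0% = PME-1 with DMSO and 100% = wells lacking PME-1 enzyme; inhibitors block probe labeling so polarization falls and inhibition rises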
PP1 counter = counter-screen for PP5 inhibitors: inhibitors of human PP1-alpha | P62136 | purified PP1alpha, OMFP fluorescence | inhibition, % at 6.7 µM | 0.9% of 320,000 active | AID 2235;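 active = inhibition above the mean inhibition of all tested compounds plus 3 SD, computed separately for each screening campaign, cut at about 15% in these data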
Target sequence (P62136 whole entry, looked up): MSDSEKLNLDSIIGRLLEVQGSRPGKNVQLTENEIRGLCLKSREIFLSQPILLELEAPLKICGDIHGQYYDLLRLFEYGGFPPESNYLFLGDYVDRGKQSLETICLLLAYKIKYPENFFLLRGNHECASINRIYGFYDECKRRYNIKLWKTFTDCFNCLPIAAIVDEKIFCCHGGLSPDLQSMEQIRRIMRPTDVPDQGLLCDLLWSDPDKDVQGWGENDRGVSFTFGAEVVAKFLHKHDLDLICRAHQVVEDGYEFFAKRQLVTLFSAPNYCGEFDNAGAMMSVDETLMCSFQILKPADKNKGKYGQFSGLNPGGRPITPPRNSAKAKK
LYPLA2 inh = counter-screen for PME1 inhibitors: inhibitors of human LYPLA2. recombinant LYPLA2, FP-Rh probe fluorescence polarization. inhibition, % at 5.9 µM. 0.38% of 320,000 active. AID 2177;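 active = inhibition above the screen-wide mean plus 3 SD, limit set per campaign, cut at about 26% in these data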;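 also: 0% = LYPLA2 with DMSO and 100% = wells lacking LYPLA2 enzyme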
LYPLA1 inh = LYPLA1 (human) inhibition in PME1 counter-screen; O75608; recombinant LYPLA1, FP-Rh probe fluorescence polarization; inhibition, % at 5.9 µM; 0.16% of 320,000 active; AID 2174;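 active = inhibition above the mean of all tested compounds plus 3 SD, set per campaign, cut at about 14% in these data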;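 also: inhibitors block serine hydrolase probe labeling of LYPLA1 so polarization falls; 0% = enzyme with DMSO and 100% = wells lacking LYPLA1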
Target sequence (O75608 whole entry, looked up): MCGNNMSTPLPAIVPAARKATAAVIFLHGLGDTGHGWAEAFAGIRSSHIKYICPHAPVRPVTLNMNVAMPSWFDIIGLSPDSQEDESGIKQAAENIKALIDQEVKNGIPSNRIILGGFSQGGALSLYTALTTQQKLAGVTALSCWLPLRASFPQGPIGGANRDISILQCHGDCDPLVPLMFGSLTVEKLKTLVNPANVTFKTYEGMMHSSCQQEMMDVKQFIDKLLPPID
Fam108B inh = Fam108B inhibition, counter-screen for RBBP9 inhibitors | recombinant Fam108B, FP-Rh probe fluorescence polarization | inhibition, % at 9.51 µM | 0.33% of 300,000 active;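 active = inhibition above the screen mean inhibition plus 3 SD, computed separately per campaign, cut at about 18% in these data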;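 also: inhibitors lower polarization as less probe binds the enzyme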
LYPLA1 conf = LYPLA1 (human) inhibition, confirmation counter-screen; inhibition, % at 5.9 µM; 69% of 480 active; recombinant LYPLA1, FP-Rh probe fluorescence polarization; shares compounds with LYPLA1 inh;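 active = mean inhibition across replicates above the hit cutoff set in the primary screen, cut at about 15% in these data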;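 also: loss of FP-Rh probe labeling of LYPLA1 seen as lower polarization; 0% = LYPLA1 with DMSO and 100% = wells lacking LYPLA1 enzyme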
LYPLA2 conf = counter-screen for PME1 inhibitors: confirmation of human LYPLA2 inhibitors | shares compounds with LYPLA2 inh | recombinant LYPLA2, FP-Rh probe fluorescence polarization | inhibition, % at 5.9 µM | 72% of 1,100 active | AID 2232;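 active = mean inhibition across replicates above the hit cutoff set in the primary screen, cut at about 26% in these data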;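 also: blocked labeling of the enzyme by serine hydrolase FP-Rh probe lowers polarization; 0% = enzyme with DMSO and 100% = wells lacking LYPLA2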
LYPLA2 ABPP = inhibitors of human LYPLA2. 30% of 150 active. inhibition, % at 20 µM. rhLYPLA2 in mouse brain proteome, gel ABPP FP-Rh. shares compounds with LYPLA2 inh. AID 652029;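 active = inhibition of LYPLA2 enzyme probe labeling above about 50%, limit read from the data; inactive = inhibition below that limit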;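 also: loss of FP-Rh probe labeling of the LYPLA2 gel band measured as band density; 0% = DMSO only control band and 100% = blank gel background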
Numbers without * were called inactive; . = no result given; + = active, no number. Most compounds without a hit are left out; they make up all but 1.8% or so of the library.

SMILES	PP5 inh	PME-1 inh	PP1 counter	LYPLA2 inh	LYPLA1 inh	Fam108B inh	LYPLA1 conf	others
COc1ccc(-n2nc(C(=O)NCC(=O)N3CCN(Cc4ccccc4)CC3)c3ccccc3c2=O)cc1OC	0	-5	1	38*	20*	5	45*	LYPLA2 conf=64*
Cc1ccc(CNC(=O)c2ccc3c(=O)[nH]c4c(C(=O)NCC5CCCO5)sc(=S)n4c3c2)cc1 (stereo unspecified)	0	16	-2	7	1	17	.
Cc1[nH]c2ccccc2c1/C=C(\C#N)C(=O)NC1CC1	2	8	-2	-6	-4	-1	.
Cc1ccc(C)c(Cn2nc(-c3cc(C)ccc3C)ccc2=O)c1	2	-3	3	4	0	0	.
O=C1CCN(C(=O)/C=C/c2ccccc2)c2ccccc21	3	0	-3	13	15*	-1	23*
CCN1C(=O)c2cccc3c(N)ccc(c23)C1=O	-11	23	-12	23	15*	12	12
CS(=O)(=O)N1CCN=C1SCc1ccc([N+](=O)[O-])cc1	5	4	-5	5	+	4	0
O=C(Nc1nc(-c2ccccn2)cs1)C1CC1	2	-6	9	6	4	-1	.
COc1ccc(-n2nc(C(=O)NCC(=O)N3CCN(Cc4ccccc4)CC3)c3ccccc3c2=O)c(OC)c1	1	2	1	79*	36*	0	39*	LYPLA2 conf=81*
CCOc1ccc(NCC(=O)N/N=C/C=C/c2ccccc2)cc1	-1	6	8	-6	-4	3	.
CCCN(CC(=O)Nc1ccc(F)c(F)c1F)C(=O)c1ccc(N2CCCC2=O)cc1	2	-1	-1	5	-2	.	.
COCCn1c(SCC(=O)N2CCC(C)CC2)nc2c([nH]c3ccccc32)c1=O	4	11	2	-3	-4	2	.
CCOC(=O)c1cccc(NC(=O)c2ccc3c(c2)C(=O)N(CC2CCCO2)C3=O)c1 (stereo unspecified)	4	-10	0	3	28*	-4	31*
CC(=O)c1cnc2nc(SCc3cccc(C)c3)nn2c1C	1	3	-1	10	-2	1	.
CSC(=NC#N)N1CCN(c2ccc(Cl)cc2)CC1	-1	0	-1	6	17*	-5	19*
O=C(O)c1ccccc1C1=Nc2ccc(O)cc2Oc2cc(O)ccc21	-1	17	-3	27*	19*	18	16*	LYPLA2 conf=0
O=C1NC(=S)S/C1=C\c1coc2ccc(O)cc2c1=O	1	-7	8	-4	-6	-1	.
Cc1cc(C)c2c(N)c(C(=O)Nc3ncc(C)s3)sc2n1	2	5	-4	-6	28*	-7	21*
CCCN(C(=O)c1cccc(S(=O)(=O)N2CCCc3ccccc32)c1)C1CCS(=O)(=O)C1 (stereo unspecified)	-2	4	-1	9	2	.	.
COc1ccc([N+](=O)[O-])cc1NC(=O)C(C)N1CCN(C(=O)c2ccco2)CC1 (stereo unspecified)	1	-5	-3	-2	16*	-4	22*
Cc1ccc(Nc2cc(C)nc(-c3ccccc3)n2)cc1	6	-11	2	-1	-5	4	.
Cc1ccccc1N/N=C/c1c(C)nc2ccccn12	0	11	4	2	-1	5	.
CC(C)=C1C2CCC1C(C(=O)Nc1sc(C)c(-c3ccc(C(C)C)cc3)c1C(N)=O)C2C(=O)O (stereo unspecified)	2	3	3	-4	1	-5	.
c1ccc(CCNC2=NCCS2)cc1	3	-3	1	-2	0	-3	.
CCCCNCc1ccc(OCc2ccc(Cl)nc2)c(OC)c1	2	-3	-5	10	15*	1	3
SMILES	PP5 inh	PME-1 inh	PP1 counter	LYPLA2 inh	LYPLA1 inh	Fam108B inh	LYPLA1 conf	others
CCn1cc(C(=O)NC2CCCc3c2cnn3-c2cccc(C)c2C)cn1 (stereo unspecified)	4	7	4	-1	1	0	.
C#CCN1c2ccccc2Sc2cccnc21	-2	29*	-4	23	17*	12	0
COc1ccc(C2C(C(=O)c3ccc(C)o3)=C(O)C(=O)N2Cc2cccnc2)cc1OC (stereo unspecified)	0	-4	-2	1	-2	3	.
Cc1ccc2nc(-c3sc4nc(C)cc(C)c4c3N)[nH]c2c1	6	30*	2	9	15*	4	2
COc1ccc(C2(c3ccc(OC)cc3)NC(=O)N(CC(=O)Nc3cc(C)ccc3OC)C2=O)cc1	2	-11	2	-21	-16	-6	.
O=C(O)c1cc(NN=C2c3ccccc3-c3ccccc32)ccc1Cl	0	35*	6	13	16*	7	16*
Cc1ccc(S(=O)(=O)N2CCN(C(=O)CCc3c[nH]c4ccccc34)CC2)c(C)c1	2	5	-3	0	-2	.	.
CCOCCn1c(=NC(=O)c2ccc(S(=O)(=O)N3CCOCC3)cc2)sc2cc(S(N)(=O)=O)ccc21	4	9	-1	15	15*	-1	15*
COC(=O)CCC(=O)OC1(C)C(=O)C2=CN(Cc3ccc(OC)cc3)C(c3ccc(OC)cc3)=CC2=C(Br)C1=O (stereo unspecified)	4	3	9	-2	-3	2	.
COc1ccc(N2CCN(C(=O)CNC(=O)c3nn(-c4ccc(OC)cc4)c(=O)c4ccccc34)CC2)cc1	0	1	0	55*	22*	-1	16*	LYPLA2 conf=60*;LYPLA2 ABPP=43
O=C(C1CCCN1S(=O)(=O)c1cccc2cccnc12)N1CCn2c1nc1ccccc12 (stereo unspecified)	0	-2	-1	-5	2	2	.
O=C(O)c1ccc(Cn2cnc3scc(-c4ccccc4)c3c2=O)cc1	0	-7	2	-3	-1	-7	.
COc1cccc(C2C3=C(N=c4s/c(=C\c5cccc(O)c5)c(=O)n42)c2ccccc2CC3)c1OC (stereo unspecified)	4	-37	1	-59	-36	-23	.
O=C(CN1CCN(C(=O)c2ccccc2)CC1)Nc1cc(S(=O)(=O)N2CCCC2)ccc1Cl	3	15	1	10	78*	.	81*

Screening results deposited in PubChem BioAssay by The Scripps Research Institute Molecular Screening Center.
